Shown are actives, neighbours in structure and some others; about 3.5% of the full set was active somewhere.
FBA Mtb inh – inhibitors of M. tuberculosis fructose-bisphosphate aldolase; purified M. tuberculosis FBA, fluorescence read-out; 2.3% of 360,000 active; inhibition, % at 1 µM; P9WQA3
Rv3671c protease – Rv3671c (M. tuberculosis) protease inhibition. 0.048% of 320,000 active. P9WHR9. inhibition, % at 5.96 µM; in the data active = inhibition above about 38%;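 note: extracellular domain of Rv3671c used as enzyme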
Target sequence (P9WHR9 whole entry, looked up, the tested form may be a part): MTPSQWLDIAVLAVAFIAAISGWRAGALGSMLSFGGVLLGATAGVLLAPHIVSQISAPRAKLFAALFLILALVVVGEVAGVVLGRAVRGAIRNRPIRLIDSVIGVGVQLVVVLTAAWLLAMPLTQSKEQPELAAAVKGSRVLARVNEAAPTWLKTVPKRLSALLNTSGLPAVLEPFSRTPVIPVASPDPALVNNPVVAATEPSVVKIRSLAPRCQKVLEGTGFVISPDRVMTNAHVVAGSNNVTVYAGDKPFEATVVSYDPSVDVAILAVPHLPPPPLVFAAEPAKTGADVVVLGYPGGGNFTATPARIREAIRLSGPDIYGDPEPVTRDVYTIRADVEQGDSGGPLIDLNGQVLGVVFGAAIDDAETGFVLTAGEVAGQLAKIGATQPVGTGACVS
GDH-TPI counter-1 – inhibits GDH-TPI coupling enzymes, artifact for Mtb FBA screen. GDH-TPI coupled enzyme counterscreen, NADH absorbance. inhibition, % at 4.8 µM. 1.2% of 360,000 active; in the data active = inhibition above about 30%
UGM FP inh – Mtb UDP-galactopyranose mutase inhibition; P9WIQ1; purified UGM, fluorescence polarization probe displacement; inhibition, % at 10 µM; 0.06% of 320,000 active; in the data active = inhibition above about 10%, passing the limit was not always enough
Mtb FBA inh conf – confirmation of M. tuberculosis fructose-bisphosphate aldolase inhibitors | 78% of 5,600 active | inhibition, % at 1 µM | shares compounds with FBA Mtb inh | purified M. tuberculosis FBA, fluorescence read-out
GDH-TPI counter-2 – counter-screen for M. tuberculosis FBA inhibitors: GDH-TPI coupled enzyme inhibition; shares compounds with FBA Mtb inh; GDH-TPI coupled enzyme counterscreen, fluorescence; inhibition, % at 1 µM; 81% of 5,600 active; AID 652141; in the data active = inhibition above about 10%
Of the large screens only hits and unclear results are named; the others gave an inactive call (follow-up assays come after a bar, where shown). Cut-off read from the data, not from the text of the source, unless noted: active = inhibition above about 27%; inactive = the rest.

COc1ccc(S(=O)(=O)Nc2ccc(-c3ccc4nncn4n3)cc2)c(OC)c1	none
OCc1ccccc1-c1cnc2cccnn12	FBA Mtb inh 105.4 (no result: Rv3671c protease, UGM FP inh) | Mtb FBA inh conf 113.3 | GDH-TPI counter-2 86.5
O=[N+]([O-])c1ccc(NN=Cc2ccc(O)cc2O)nc1	none (no result: Rv3671c protease, UGM FP inh)
O=c1ccc2cc3c(-c4ccccc4)coc3cc2o1	none (no result: Rv3671c protease)
COc1ccc(-c2ccc(C(=O)NCCc3ccccc3)c3occc23)c(C)c1	none (no result: Rv3671c protease, UGM FP inh)
CCOc1ccccc1C(=O)NC(C(=O)NCCc1ccccn1)C(C)C (configuration not stated)	none
O=C(Nc1cccc2nsnc12)c1cc2c(cc1Cl)Sc1nccn1S2(=O)=O	none (no result: Rv3671c protease, UGM FP inh)
Cc1ccc2[nH]c3c(=O)n(Cc4ccncc4)cnc3c2c1	FBA Mtb inh 28.9 | Mtb FBA inh conf active | GDH-TPI counter-2 182.0
N#Cc1ccc(-c2ccc(OCC(=O)Nc3cccnc3)cc2)cc1	FBA Mtb inh 42.7 (no result: Rv3671c protease) | Mtb FBA inh conf 115.9 | GDH-TPI counter-2 85.0
CNC(=S)N/N=C/c1ccc(OCC(=O)Nc2c(C)cc(C)cc2C)c(OC)c1	none
COc1ccc(-c2ccc(C(=O)NCc3ccco3)c3occc23)c(C)c1	FBA Mtb inh 27.8 (no result: Rv3671c protease, UGM FP inh) | Mtb FBA inh conf 55.9 | GDH-TPI counter-2 49.8
Cc1c(OCC(=O)N2CCC[C@@H]2C(=O)O)ccc2c3c(c(=O)oc12)CCC3	FBA Mtb inh 36 | Mtb FBA inh conf 93 | GDH-TPI counter-2 88
CCOC(=O)c1n[nH]n(-c2cc(Cl)cc(Cl)c2)c1=O	none
COc1ccc2nc3oc(C(=O)NC4CCN(Cc5ccccc5)CC4)cc3cc2c1	FBA Mtb inh 32 | Mtb FBA inh conf inactive | GDH-TPI counter-2 inactive
COc1ccc(CN(C(=O)c2cccs2)c2ccccc2C(=O)O)cc1	none
CCCCCCSc1cc(-c2nc3ccc(C)cn3c2NCCCC)ccc1OC	FBA Mtb inh 27.7 | Mtb FBA inh conf 139.3 | GDH-TPI counter-2 107.3
O=C(NCc1cccnc1)c1cccc(Cl)c1	none
CC(NC(=O)COc1ccccc1)C(=O)NCc1ccccc1Cl (configuration not stated)	none
CCC(N=c1cc(-c2ccc(OC)c(OC)c2)oc2ccc(C)cc12)C(=O)O (configuration not stated)	none
c1csc(-c2nc3ccccn3c2NC2CCCCC2)c1	FBA Mtb inh 42.9 | Mtb FBA inh conf inactive | GDH-TPI counter-2 inactive
Cc1nc2scc(C)n2c(=O)c1S(=O)(=O)NCC1CCN(Cc2ccc(F)cc2)CC1	FBA Mtb inh 32 | Mtb FBA inh conf 121 | GDH-TPI counter-2 90
COC(=O)c1oc(-c2ccccc2)nc1C	none
Clc1ccc(-c2ccc(C=Nc3ccc(N4CCOCC4)cc3)o2)c(Cl)c1	none
CCc1cc(=O)oc2c(C)c(OC(C)C(=O)N3CCC[C@@H]3C(=O)O)ccc12 (some centres not stated)	FBA Mtb inh 42 | Mtb FBA inh conf 54 | GDH-TPI counter-2 61
O=C(O)CC/C(=N/NC(=O)c1cn(-c2ccccc2)nc1-c1ccccc1)C(=O)O	FBA Mtb inh 31.1 | Mtb FBA inh conf 65.8 | GDH-TPI counter-2 63.5
O=S(=O)(c1ccc(F)cc1)N1CN2CCN(C2)C1	FBA Mtb inh 30.1 | Mtb FBA inh conf inactive | GDH-TPI counter-2 inactive
CCCNC(=O)C1(C)CCCN(C(=O)c2cccc(C#N)c2)C1 (configuration not stated)	none (no result: Rv3671c protease, UGM FP inh)
CCCCC(=O)Nc1cccc(-c2nc3ncccc3o2)c1C	none
O=C(Nc1cc(S(=O)(=O)N2CCCCC2)ccc1Cl)c1ccc(F)cc1	none
CC(C)Cn1c(N)c(C(=O)NCC2CCCO2)c2nc3ccccc3nc21 (configuration not stated)	FBA Mtb inh 85 | Mtb FBA inh conf 60 | GDH-TPI counter-2 35
CCOC(=O)c1nc2cc3n(c(CC(C)C)c-2c1C)CC(C)=C3C	FBA Mtb inh 27 | Mtb FBA inh conf 119 | GDH-TPI counter-2 88
Cc1cc2cc(C)c(NCCNC(=O)c3ccccc3Cl)nc2cc1C	none
Cc1ccc(S(=O)(=O)Oc2ccc(C3C4=C(CCCC4=O)N(CCC(=O)O)C4=C3C(=O)CCC4)cc2Cl)cc1	FBA Mtb inh 110 | Mtb FBA inh conf inactive | GDH-TPI counter-2 inactive
COC(=O)C1=CN(c2ccc(OC)cc2)C=C(C(=O)OC)C1c1cc(OC)c(OC)cc1OC	none
COC(=O)Cc1c(C)c2ccc(OC3CCCCC3=O)c(C)c2oc1=O (configuration not stated)	FBA Mtb inh 108 | Mtb FBA inh conf inactive | GDH-TPI counter-2 17

Compound activity (PubChem)
